Assay outcomes: PubChem, National Center for Advancing Translational Sciences (NCATS)
The list is not random: actives were taken first. Their share in the collection is about 10%.
GLS inh: blocks human kidney-isoform glutaminase activity | O94925 | Potency, µM (titrated, usually from 45.5 µM), inactives show top-dose activity change, negative = inhibition, usual class: inhibitors | GLS enzymatic activity, qHTS titration | AID 624170 | 0.21% of 410,000 active; also: % is scaled to controls: 0 for no effect and ±100 for the full control effect
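Coupled fluorescence readout: glutamate oxidase/HRP/Amplex Red detect glutamate formed by hKGA from L-glutamine (1 mM solution added). Buffer 45 mM KH2PO4 pH 8.2, 0.02% Tween-20; reads at t0 and 30 min RT.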
HP1b binding inh: blocks HP1-beta chromodomain binding to methylated histone tails. AlphaScreen HP1-beta / biotin-H3K9me3 peptide binding. P83916. Potency, µM (titrated, usually from 114 µM), for inactives: at the highest dose activity change, negative = inhibition, most hits filed as inhibitors. 0.56% of 390,000 active; also: nearly all actives have a fitted effect of over 70% in size
Target sequence (P83916 whole entry, looked up): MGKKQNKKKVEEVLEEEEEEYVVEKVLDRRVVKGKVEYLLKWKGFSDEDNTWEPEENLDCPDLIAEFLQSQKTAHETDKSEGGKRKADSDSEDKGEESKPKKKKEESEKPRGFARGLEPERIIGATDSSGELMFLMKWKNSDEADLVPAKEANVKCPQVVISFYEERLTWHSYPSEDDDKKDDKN
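Compound inhibition of the preformed complex between 50 nM HP1-beta and 50 nM biotinylated H3K9me3 peptide was read by AlphaScreen. Buffer was PBS pH 7.4 with 0.01% Tween-20. Incubations ran 30 min at room temperature, with 10 ug/mL donor/acceptor beads.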
JMJD2A Tudor: JMJD2A Tudor domain (human) inhibition | O75164 | AlphaScreen JMJD2A-Tudor / H3K4me3 peptide binding | Potency, µM (doses to about 114 µM), for inactives: at the highest dose activity change, negative = inhibition, usual class: inhibitors | 4.4% of 390,000 active; also: % is scaled to controls: 0 for no effect and ±100 for the full control effect; nearly all actives have a fitted effect of over 50% in size
G9a inh: inhibitors of human histone lysine methyltransferase G9a. Q96KQ7. G9a H3K9 monomethylation, AlphaScreen, 2 h. 8.8% of 350,000 active. AID 504332. Potency, µM (doses to about 102 µM), inactives show at the highest dose activity, negative = inhibition, actives largely listed as inhibitors; also: % is scaled to controls: 0 for no effect and ±100 for the full control effect; nearly all actives have a fitted effect of over 75% in size
Target sequence (Q96KQ7 913-1193 limits assumed): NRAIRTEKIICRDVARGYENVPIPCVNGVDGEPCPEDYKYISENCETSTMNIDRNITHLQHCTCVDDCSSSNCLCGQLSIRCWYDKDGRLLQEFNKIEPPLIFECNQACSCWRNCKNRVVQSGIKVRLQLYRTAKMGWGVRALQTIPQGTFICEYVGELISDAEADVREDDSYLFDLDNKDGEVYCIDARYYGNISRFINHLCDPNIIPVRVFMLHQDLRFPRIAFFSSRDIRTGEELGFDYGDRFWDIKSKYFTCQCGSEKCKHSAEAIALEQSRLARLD
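AlphaScreen detection with an anti-monomethyl H3K9 antibody quantified product after a 2 h room-temperature reaction containing 500 nM biotinylated H3K9 peptide, 20 µM SAM and 20 nM enzyme, which had been preincubated 15 min with compound.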
BAZ2B inh: blocks human BAZ2B | AlphaScreen BAZ2B-H3K14Ac peptide displacement | AID 504333 | 4.4% of 360,000 active | Q9UIF8 | Potency, µM (highest dose often 114 µM), for the others: at the top dose activity change, negative = inhibition, hits mostly inhibitors; also: % is scaled to controls: 0 for no effect and ±100 for the full control effect; nearly all actives have a fitted effect of over 60% in size
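AlphaScreen displacement of biotin-H3(5-23)K14Ac peptide (50 nM final) from BAZ2B (50 nM final) in PBS pH 7.4, 0.01% Tween-20; complex preformed 30 min RT, then compounds (top 110 uM) 30 min RT, beads 20 min dark.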
* hit, by the source's call; ? = inconclusive; · = not tested or not shown; ! = not confirmed by another sample; [ ] = another dose, or the depositor's remark. Calls follow the shape of the dose curve; as a rule, active = well fitted curve in the direction sought with a large enough effect; inconclusive = small, poorly fitted or top-dose-only effect, or another doubt; inactive = no such curve, though single readings can be large; an effect the other way counts as inactive or inconclusive. Potency is read from the fitted curve at half-maximal effect.

SMILES	GLS inh	HP1b binding inh	JMJD2A Tudor	G9a inh	BAZ2B inh
C=CCSc1nnc(NC(=O)c2ccc(Cl)nc2)s1	9.4%	73.4%	-1.2%	-49.9%[12.7 µM]	-25.8%
CC(C)Cn1c(-c2cccc(S(=O)(=O)N3CCOCC3)c2)n[nH]c1=S	-0.6%	11.6%	7.08µM*	·	·
CCN1/C(=C/C=C/C2=[N+](CC)c3ccccc3C2(C)C)C(C)(C)c2ccccc21	-15.9%	·	·	·	·
CCOC(=O)CC(NC(=O)C(Cc1ccc(N(CCCl)CCCl)cc1)NC(C)=O)C(=O)OCC (centres undefined)	0.0%	?	12.6µM*	·	20µM*
Oc1ccc(C[C@H]2NCCc3cc(O)c(O)cc32)cc1O	3.2%	79.4µM*	39.8µM*	?	-19.3%
O=C(O)C(O)(c1ccccc1)C1CCCCC1 (centres undefined)	-0.7%	25.8%	-11.6%	4.5%	-27.1%
CCCCC/C=C\C/C=C\C/C=C\C/C=C\CCCC(=O)NCc1ccoc1	·	·	·	14.1µM*	·
COc1cc2c(cc1OC)C(C)NCC2 (centres undefined)	1.4%	58.6%	-4.8%	-22.5%[59 µM]	-2.3%
COc1cc2c(cc1OC)C(C)N(C(=O)c1nccnc1C(=O)O)CC2 (centres undefined)	-12.6%	-10.4%	50.1µM*	?	?
COC(=O)C1=C(c2ccc(Cl)c(C(F)(F)F)c2)C[C@@H]2CC[C@H]1N2C(=O)NC1CCCCC1	-2.7%	57.9%	-7.9%	-5.7%[0.501 µM]	-9.1%
CN1C[C@H](C(=O)N[C@]2(C)O[C@@]3(O)[C@@H]4CCCN4C(=O)[C@H](Cc4ccccc4)N3C2=O)C=C2c3cccc4[nH]cc(c34)C[C@H]21	17.6%	·	·	12.6µM*	·
COc1ccc(NC2Oc3cc4c(cc3C(c3cc(OC)c(OC)c(OC)c3)C2C)OCO4)cc1 (centres undefined)	7.3%	?	56.2µM*	·	·
CC(C)C[C@H]1C(=O)N2CCC[C@H]2[C@]2(O)O[C@](NC(=O)[C@@H]3C=C4c5cccc6[nH]cc(c56)C[C@H]4N(C)C3)(C(C)C)C(=O)N12	-2.1%	-14.4%	50.1µM*	6.31µM*	-33.9%
Oc1ccc(Cl)cc1Sc1cc(Cl)ccc1O	-8.2%	-0.1%[57 µM]	?	·	·
CC(=O)N1CCN(c2ccc(OC[C@H]3CO[C@](Cn4ccnc4)(c4ccc(Cl)cc4Cl)O3)cc2)CC1	15.1%	?	25.1µM*	10µM*	35.5µM*
CC1(C)c2[nH]c3ccccc3c2C[C@H]2C(=O)N(Cc3ccccc3F)C(=O)N21	6.9%	-13.6%	?	·	·
CCN(CC)c1ccc(C=C2C(=O)NC(=S)NC2=O)cc1	?	?	44.7µM*	7.94µM*	50.1µM*
N#CC(C#N)=Cc1ccc([N+](=O)[O-])c(O)c1	·	·	·	8.91µM*	·
NNS(=O)(=O)c1ccc(Sc2ccccn2)c([N+](=O)[O-])c1	12.7%	31.2%	-20.5%	39.8µM*	-13.7%
C=CCN1C(=O)/C(=C/c2ccc3c(c2)CCCN3CCC)C(=O)NC1=S	1.5%	?	56.2µM*	14.1µM*	44.7µM*
O=[N+]([O-])c1cccc(CN2CC=C(c3ccc(F)cc3)CC2)c1	7.4%	-15.2%	?	?	?
O=C1CC(c2ccc(F)cc2)c2c(c3ccccc3oc2=O)O1 (centres undefined)	26.3%	35.5%	-20.5%	-22.9%[59 µM]	-16.7%
FC(F)(F)c1ccc(CNCCc2c[nH]c3ccccc23)cc1	5.7%	10.3%	?	13.2%	?
CCOC(=O)Cn1c(-c2ccccc2)ccc(C#N)c1=O	1.7%	91.3%	48.5%	9.2%[59 µM]	42.8%
N#Cc1cccc(NC(=O)N2CC3(CCN(C(=O)Oc4ccccc4)CC3)C2)c1	·	·	·	11.0%[12.7 µM]	·
SMILES	GLS inh	HP1b binding inh	JMJD2A Tudor	G9a inh	BAZ2B inh
C[C@@H]1CN([C@H](C)CO)C(=O)CCCn2nncc2CO[C@@H]1CN(C)C(=O)Nc1ccc(N2CCCCC2)cc1	4.9%	·	·	·	·
NCCc1ccccn1	·	·	·	-1.9%[59 µM]	·
O=C(Cn1c(=O)n(CC2CCC(C(=O)NCCc3ccccc3)CC2)c(=O)c2ccccc21)Nc1cccc(F)c1 (centres undefined)	-0.6%	10.6%	56.2µM*	-6.1%[59 µM]	-0.9%
CCOC(=O)c1ccc(N=C(CC)c2c(O)n(C)c(=O)n(C)c2=O)cc1	-0.1%	0.8%	?	?	-38.4%
Cc1cc(S(=O)(=O)NCC(C)C)ccc1OCC(=O)N1CCN(Cc2ccccc2)CC1	-8.8%	-0.7%	-16.4%	-40.5%[12.7 µM]	-4.9%
O=c1[nH]c(O)c(/C=C2/C=CC(c3cc(Cl)ccc3Cl)=N2)c(=O)[nH]1	0.2%	27.7%	?	50.1µM*	?
CC[C@]12C=CCN3CCC4(c5cc(Br)c(OC)cc5N(C)C4[C@@](O)(C(=O)OC)[C@@H]1OC(C)=O)C32 (some centres undefined)	4.7%	14.0%	-25.5%	35.5µM*	-13.9%
Cc1ccc(-n2c(O)c(/C=N/NC(=O)c3ccncc3)c(=O)[nH]c2=O)cc1	4.9%	37.3%	?	?	50.1µM*
CN1C(=O)N(C)C(=O)C2(Cc3cc(N)ccc3N3CCN(c4ccccc4F)CC32)C1=O (centres undefined)	·	·	·	28.2µM*	50.1µM*
Cc1ccc2c(c1)=NC(=O)/C(=C/c1c(O)[nH]c(=O)[nH]c1=O)C=2	-10.1%	30.8%	-16.1%	?	-11.5%
C[C@]12CCC3C(CC[C@H]4C[C@H](O)CC[C@]34C)[C@@H]1CC[C@@H]2C(=O)CO (some centres undefined)	·	·	·	31.2%[59 µM]	·
CC(C)[C@@]1(NC(=O)[C@H]2C[C@H]3c4cccc5[nH]cc(c45)C[C@@H]3N(C)C2)O[C@]2(O)[C@H]3CCCN3C(=O)CN2C1=O (tested in a mixture with another compound)	7.7%	·	·	·	·
C#C[C@]1(O)CC[C@H]2[C@@H]3CCC4=Cc5nc6nc7ccccc7n6cc5C[C@]4(C)[C@H]3CC[C@@]21C	-0.2%	40.1%	-6.5%	25.1µM*	2.9%
CN(C)c1ccc(C=C2C(=O)NC(=S)NC2=O)cc1	115.9%	-2.6%	50.1µM*	·	·
CCCCCCCCCC[Si](C)(C)CCC(=O)NC(Cc1ccc(C)cc1)c1ccccc1 (centres undefined)	·	·	·	43.0%[59 µM]	·
Oc1ccc2c3c1OC1C(O)C=CC4[C@@H](C2)NCC[C@]314 (some centres undefined)	64.7%[99.4 µM]	·	·	·	·
CC12CCCCC1N(O)CN2O (centres undefined)	23.0%	46.3%	?	7.94µM*	3.9%
N#CC(C#N)=Cc1ccc(C=C(C#N)C#N)cc1	1.0%	26.2%	-14.4%	50.1µM*	-22.7%
CC1O[C@@H](O[C@@H]2C(O)C[C@H](O[C@@H]3C(O)C[C@@H](OC4CC[C@@]5(C)C6CC[C@]7(C)C(C8=CC(=O)OC8)CC[C@@]7(O)C6CC[C@@H]5C4)OC3C)OC2C)CC(O)[C@H]1O (some centres undefined)	·	·	·	-13.0%[2.33 µM]	·
COc1cc(/C=N/n2cnnc2)ccc1OC(=O)N(C)C	4.4%	14.7%	-31.5%	5.1%[12.7 µM]	-17.6%
O=S(=O)(c1ccccc1)N1CCCCC1c1cccnc1 (centres undefined)	15.1%	8.0%	-9.9%	3.5%[12.7 µM]	-24.2%
C[n+]1c2ccccc2nc2ccc(NCCO)cc21	-17.4%	39.8µM*	?	0.7%[2.33 µM]	12.6µM*
O=C(c1ccc(-c2ccccc2)cc1)C1CCCN(Cc2ccn[nH]2)C1 (centres undefined)	-1.4%	19.0%	-22.8%	-6.3%[0.501 µM]	-10.2%
O=C(CCCCCn1c(=S)[nH]c2ccccc2c1=O)N1CCC2(CC1)OCCO2	-2.3%	40.5%	-22.5%	50.1µM*	-7.2%
O=C1C=CC(=O)C=C1	-12.9%	?	?	?	·
CN1/C(=C\C=C\C2=[N+](C)c3ccc4ccccc4c3C2(C)C)C(C)(C)c2ccccc21	·	·	·	10µM*	4.47µM*
COc1ccc(CNCCc2c[nH]c3ccccc23)c(OC)c1OC	-3.9%	18.3%	-27.4%	?	-37.0%
COc1ccc(N2CCN(CCCNC(=O)c3cnn(-c4ccc(F)cc4)c3-n3cccc3)CC2)cc1	14.7%	-11.0%	44.7µM*	12.6µM*	?
CCCc1cnc2c(c1SCC(=O)Nc1ccc([N+](=O)[O-])cc1)c(=O)n(C)c(=O)n2C	-14.9%	-4.6%	-24.4%	12.6µM*	-15.7%
C(=C\c1ccccc1)/CN1CCN(CCOC(c2ccccc2)c2ccccc2)CC1	·	·	·	11.2µM*	·
